Screens (PubChem BioAssay)
The list is not random: actives were taken first. Their share in the collection is about 12%.
JMJD2A Tudor inh: JMJD2A Tudor domain (human) inhibition | O75164 | AID 504339 | Potency, µM (top dose mostly 114 µM), without a hit: at the highest dose activity change, negative = inhibition, hits mostly inhibitors | AlphaScreen JMJD2A-Tudor / H3K4me3 peptide binding | hit rate 4.4% among 390,000; further: on the % scale 0 is the no-effect control and ±100 the full control effect; nearly all actives have a fitted effect of over 50% in size
G9a block: G9a (human) methyltransferase inhibition; Q96KQ7; G9a H3K9 monomethylation, AlphaScreen, 2 h; Potency, µM (series often up to 102 µM), inactives show top-dose activity, negative = inhibition, actives largely listed as inhibitors; hit rate 8.8% among 350,000; AID 504332; further: on the % scale 0 is the no-effect control and ±100 the full control effect; nearly all actives have a fitted effect of over 75% in size
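Enzyme 20 nM + cpd, 15 min RT; add b-H3K9 pep 500 nM / SAM 20 uM; 2 h RT; anti-H3K9me1 Ab 0.5 ug/mL + SA donor / anti-rabbit acceptor beads 20 ug/mL each, 10 min; AlphaScreen read.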
TDP1 inh: blocks human tyrosyl-DNA phosphodiesterase 1; recombinant TDP1, AlphaScreen DNA substrate cleavage; hit rate 0.28% among 350,000; Potency, µM (top dose mostly 130 µM), for the others: top-dose activity change, negative = inhibition, most hits filed as inhibitors; Q9NUW8; further: on the % scale 0 is the no-effect control and ±100 the full control effect; nearly all actives have a fitted effect of over 40% in size
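Recombinant human Tdp1 (E. coli-expressed, 1 nM final) preincubated with compounds 15 min at room temperature, then 5'-biotin/3'-phosphotyrosine-FITC DNA substrate (15 nM final) added for 5 min. AlphaScreen beads (10 ug/ml final) added 10 min; cleavage lowers signal.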
HP1b binding inh: HP1-beta chromodomain-methylated histone interaction inhibition; P83916; AlphaScreen HP1-beta / biotin-H3K9me3 peptide binding; Potency, µM (titrated, usually from 114 µM), without a hit: at the top dose activity change, negative = inhibition, hits mostly inhibitors; hit rate 0.56% among 390,000; further: nearly all actives have a fitted effect of over 70% in size
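AlphaScreen: HP1-beta (50 nM) preformed 30 min with biotin-H3(1-18)K9me3 peptide (50 nM) in PBS pH 7.4, 0.01% Tween-20. Compound added for 30 min at RT, then streptavidin donor/nickel chelate acceptor beads (10 ug/mL) for 30 min.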
Sfp inh: Sfp phosphopantetheinyl transferase inhibition. Q9F4F7. Biochemical Sfp PPTase activity, qHTS. Potency, µM, for the others: largest response in the series, negative = inhibition, hits mostly inhibitors. hit rate 3.5% among 310,000;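 further: the enzyme is Sfp with the accession as filed and its product quenches rhodamine fluorescence; 0% = enzyme reaction without inhibitor and -100% = no enzyme wells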
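Step 1, compound plus 15 nM Sfp-PPTase, 15 min, room temperature. Step 2, add rhodamine-CoA (5 uM) and BHQ-2-YbbR (12.5 uM). Step 3, read 525/598 nm fluorescence at 0 and 30 min.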
BAZ2B inh: inhibitors of human BAZ2B bromodomain | Q9UIF8 | AlphaScreen BAZ2B-H3K14Ac peptide displacement | Potency, µM (titrated, usually from 114 µM), without a hit: top-dose activity change, negative = inhibition, actives largely listed as inhibitors | hit rate 4.4% among 360,000 | AID 504333; further: on the % scale 0 is the no-effect control and ±100 the full control effect; nearly all actives have a fitted effect of over 60% in size
Target sequence (Q9UIF8 whole entry, looked up): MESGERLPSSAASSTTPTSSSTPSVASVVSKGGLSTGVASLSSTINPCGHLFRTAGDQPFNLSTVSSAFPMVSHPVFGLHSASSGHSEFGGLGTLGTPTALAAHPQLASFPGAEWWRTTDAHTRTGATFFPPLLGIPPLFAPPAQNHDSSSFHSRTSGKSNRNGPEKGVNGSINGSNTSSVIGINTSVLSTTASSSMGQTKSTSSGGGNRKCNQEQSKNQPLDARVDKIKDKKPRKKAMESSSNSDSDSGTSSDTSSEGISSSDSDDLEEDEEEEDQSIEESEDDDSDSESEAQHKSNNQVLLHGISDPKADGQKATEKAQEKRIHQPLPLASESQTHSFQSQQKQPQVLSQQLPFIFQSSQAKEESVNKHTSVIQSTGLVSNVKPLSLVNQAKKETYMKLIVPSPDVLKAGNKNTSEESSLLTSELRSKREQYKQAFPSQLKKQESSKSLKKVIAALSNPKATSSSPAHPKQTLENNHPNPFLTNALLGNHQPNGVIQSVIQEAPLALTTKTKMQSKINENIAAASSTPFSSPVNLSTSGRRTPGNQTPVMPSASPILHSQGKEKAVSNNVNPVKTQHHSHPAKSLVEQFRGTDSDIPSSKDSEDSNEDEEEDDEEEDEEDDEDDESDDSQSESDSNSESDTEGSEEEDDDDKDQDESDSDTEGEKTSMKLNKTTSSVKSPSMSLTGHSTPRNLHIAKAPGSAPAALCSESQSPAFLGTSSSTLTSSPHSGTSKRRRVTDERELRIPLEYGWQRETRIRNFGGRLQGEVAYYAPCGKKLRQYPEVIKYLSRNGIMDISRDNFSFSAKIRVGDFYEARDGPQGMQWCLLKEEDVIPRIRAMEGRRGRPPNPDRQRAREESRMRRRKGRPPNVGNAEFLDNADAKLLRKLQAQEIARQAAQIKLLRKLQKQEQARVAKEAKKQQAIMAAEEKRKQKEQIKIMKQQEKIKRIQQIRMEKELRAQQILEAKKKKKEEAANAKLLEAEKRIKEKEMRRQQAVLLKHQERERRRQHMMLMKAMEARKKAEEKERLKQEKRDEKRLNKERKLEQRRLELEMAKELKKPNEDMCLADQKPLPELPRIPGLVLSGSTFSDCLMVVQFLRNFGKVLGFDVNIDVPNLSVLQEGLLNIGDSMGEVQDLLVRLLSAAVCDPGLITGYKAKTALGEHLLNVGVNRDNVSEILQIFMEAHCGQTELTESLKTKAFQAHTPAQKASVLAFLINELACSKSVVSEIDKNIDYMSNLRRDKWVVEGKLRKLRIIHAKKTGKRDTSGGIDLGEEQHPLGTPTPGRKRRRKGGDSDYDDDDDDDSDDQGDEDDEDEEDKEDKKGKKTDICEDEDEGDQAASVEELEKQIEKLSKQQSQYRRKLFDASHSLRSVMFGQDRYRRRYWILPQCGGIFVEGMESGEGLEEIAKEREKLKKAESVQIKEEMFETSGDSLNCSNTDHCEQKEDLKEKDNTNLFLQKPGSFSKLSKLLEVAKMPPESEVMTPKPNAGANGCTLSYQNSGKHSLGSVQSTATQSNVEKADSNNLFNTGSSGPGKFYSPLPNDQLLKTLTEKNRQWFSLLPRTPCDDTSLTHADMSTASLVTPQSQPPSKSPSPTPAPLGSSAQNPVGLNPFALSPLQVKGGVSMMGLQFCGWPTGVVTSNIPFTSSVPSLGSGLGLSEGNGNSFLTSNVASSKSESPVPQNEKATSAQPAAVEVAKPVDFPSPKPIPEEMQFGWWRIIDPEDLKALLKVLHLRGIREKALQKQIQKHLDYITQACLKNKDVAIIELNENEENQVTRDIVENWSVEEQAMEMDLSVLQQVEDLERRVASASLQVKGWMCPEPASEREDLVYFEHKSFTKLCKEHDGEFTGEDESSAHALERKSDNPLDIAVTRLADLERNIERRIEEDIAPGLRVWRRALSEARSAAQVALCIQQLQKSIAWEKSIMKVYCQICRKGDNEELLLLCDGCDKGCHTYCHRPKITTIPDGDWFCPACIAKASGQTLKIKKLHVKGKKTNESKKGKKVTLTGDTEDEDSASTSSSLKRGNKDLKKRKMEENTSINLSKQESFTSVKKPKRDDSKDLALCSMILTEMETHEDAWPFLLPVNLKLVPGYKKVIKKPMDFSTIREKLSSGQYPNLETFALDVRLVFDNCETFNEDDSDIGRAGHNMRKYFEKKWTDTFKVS
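Multi-concentration screen (max 110 uM) measuring displacement of acetylated histone H3 peptide from BAZ2B by AlphaScreen, using 50 nM protein, 50 nM peptide and 10 ug/mL streptavidin donor plus Ni-chelate acceptor beads.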
The depositor's hits bear a star; ? = inconclusive; nt = not tested or not shown; [ ] = remark or other dose. The call rests on the fitted dose curve; in most records, active means well fitted curve in the direction sought with a large enough effect; inconclusive means small, poorly fitted or top-dose-only effect, or another doubt; inactive means no such curve, though single readings can be large; an effect the other way counts as inactive or inconclusive. Potency means the concentration at half of the fitted maximal effect.

SMILES	JMJD2A Tudor inh	G9a block	TDP1 inh	HP1b binding inh	Sfp inh	BAZ2B inh
COc1ccccc1-c1nnc2n1N=C(C(C)(C)C)CS2	-3%	-10%[12.7 µM]	3%	19%	15%	0%
CCCCCCCCCCOC(=O)Cn1c(COc2cccc(C)c2)[n+](C)c2ccccc21	-30%	23%[0.501 µM]	nt	44%	56µM*	-7%
CC(=O)N(Cc1cc(=O)[nH]c2ccccc12)c1cccc(C)c1	32µM*	?	3%	-25%	45µM*	-6%
CCN(C(=O)c1c(C)cc(=O)oc1C)c1ccc2c(c1)OCO2	-3%	-46%[59 µM]	-1%	7%	19%	-1%
CC1CCN(c2ccc(/C=C(\C#N)c3nn(-c4ccccc4)c(N)c3C#N)cc2[N+](=O)[O-])CC1	-11%	22%[59 µM]	5%	-13%	16%	-26%
O=C(NCc1ccc2[nH]c3c(c2c1)CCCC3)c1ccc(S(=O)(=O)N2CCOCC2)cc1	-35%	40µM*	4%	-7%	2%	?
COc1ccc(OCc2nc3c4cc(OC)c(OC)cc4nc(=S)n3[nH]2)cc1	-20%	1µM*	2%	34%	-2%	10%
CN(C)CCCN(C(=O)c1ccc(C(=O)c2ccccc2)cc1)c1nc2cc3c(cc2s1)OCO3	50µM*	?	11%	?	-20%	45µM*
CCOC(=O)c1c(NC(=O)c2ccc(C)cc2)sc2c1CCCCC2	37%	2%[59 µM]	0%[2.28 µM]	75%	nt	18%
COC(=O)[C@H](CO)N1C(=O)[C@@H]2[C@H](C1=O)C1C=C[C@H]2C1	-9%	nt	nt	34%	nt	nt
CCc1ccc(/C=C2/SC(=S)N(CCC(=O)Nc3cccc(C(=O)O)c3)C2=O)cc1	50µM*	nt	28µM*	-4%	-9%	35µM*
Cc1ccc(CNC(=O)CSc2nnc(CNC(=O)c3ccccc3)o2)cc1	-9%	nt	0%	11%	12%	0%
COc1ccc(S(=O)(=O)N(C)C)cc1NC(=O)c1ccc2c(c1)NC(=O)C(C)S2 (stereo not given)	-21%	14%[12.7 µM]	2%	-2%	nt	0%
Brc1ccccc1-c1nnc2sc(-c3ccc4c(c3)OCCO4)nn12	-18%	6%[12.7 µM]	5%	15%	-8%	1%
CN1CCCN(S(=O)(=O)c2ccccc2)CC1	?	-18%	nt	-15%	4%	4%
Cc1ccc(-c2nc(S(=O)(=O)c3ccc(C)cc3)c(N3CCOCC3)o2)cc1	79µM*	4.5µM*	nt	?	-46%	?
CN(C)S(=O)(=O)c1ccc(Cl)c(NC(=O)CN2CCc3ccccc3C2)c1	-14%	45µM*	-1%	55%	1%	-39%
CCCOc1ccc(C2C(C(=O)/C=C/c3ccco3)=C(O)C(=O)N2CCN2CCOCC2)cc1OC (stereo not given)	?	45µM*	-5%	3%	45µM*	nt
O=C(Nc1ccc(Nc2ccccc2)cc1)c1ccc(Cl)cc1	-2%	nt	nt	27%	nt	nt
CCS(=O)(=O)n1nc(-c2ccccc2)nc1NCc1ccco1	-29%	25µM*	-5%[56.1 µM]	3%	13%	-30%
CC(=O)Nc1ccc(NC(=O)Cc2ccc(S(=O)(=O)N3CCCCC3)cc2)cc1	-13%	40µM*	nt	41%	nt	-34%
CCOC(=O)c1sc(NC(=O)c2cc(-c3ccc(C)cc3)nc3ccccc23)c(C#N)c1C	79µM*	5.6µM*	4%	?	20µM*	0%
CCOC(=O)c1cnc(SCc2nc(N)nc(Nc3ccc(F)cc3)n2)nc1N	-9%	?	2%	16%	-2%	5%
COc1cc(N)c2ncccc2c1OC	-28%	nt	nt	-11%	nt	nt
Cc1ccc(C(=O)NCC(=O)OCC(=O)c2cc(C)n(Cc3ccco3)c2C)cc1	?	45µM*	8%	?	10%	?
SMILES	JMJD2A Tudor inh	G9a block	TDP1 inh	HP1b binding inh	Sfp inh	BAZ2B inh
CCCCOC(=O)CSc1nc(N)c(C#N)c(-c2ccc(OC)cc2)c1C#N	15%	7%[12.7 µM]	-2%	57%	7%	-1%
COc1cccc(-c2csc(NC3OC(=O)c4c3ccc(OC)c4OC)n2)c1 (stereo not given)	-20%	nt	-3%	3%	-10%	79µM*
Cc1ccc(N(CC(=O)NCc2ccco2)C(=O)CCC(=O)Nc2nccs2)c(C)c1	-14%	71µM*	4%	-15%	18%	-10%
Cc1ccc(Cn2ncc3c(NCCN(C)C)ncnc32)cc1	-22%	50µM*	nt	17%	9%	-4%
CCOc1ccc(S(=O)(=O)Nc2cc3c(C(=O)OC)c(COC)oc3c3ccccc23)cc1	-19%	-44%[59 µM]	nt	-11%	nt	-3%
O=C(NNC(=S)Nc1ccccc1)c1ccccc1[N+](=O)[O-]	-20%	32µM*	6%	13%	14%	-14%
CC(=O)Nc1nnc2n1CCS2	22µM*	14µM*	1%	-8%[57 µM]	nt	-4%
CCc1ccc(Nc2cc(C(=O)NCCCN(C)c3ccccc3)c3ccccc3n2)cc1	-14%	-1%[59 µM]	5%	4%	nt	2%
COC(=O)N/N=C\c1c(C)[nH]n(-c2ccccc2)c1=O	?	1.8µM*	4%	14%	-18%	?
COc1cccc(/C=C2/NC(=O)NC2=O)c1OCC(=O)Nc1ccccc1	-16%	-6%	-3%	36%	10%	-4%
CCc1nn(CC(=O)N2CCCCC2)c(=O)c2cc3occc3n12	-4%	37%[59 µM]	-5%	25%	nt	0%
O=C(/C=C/c1ccccc1)Nc1cccc(C(=O)NC2CC2)c1	-17%	nt	nt	23%	nt	nt
O=C(CN1CCCC1)N/N=C/c1c(O)ccc2ccccc12	79µM*	8%	2%	50%	2%	28µM*
CCN(CC)CCCn1c2c(c(SCC(=O)Nc3cc(OC)cc(OC)c3)nc1=O)CCC2	-9%	50µM*	nt	33%	nt	2%
COc1cccc(NC(=O)CSc2ccc(-c3ccco3)nn2)c1	-26%	-26%	3%	13%	50µM*	?
CCN(CC)/C(Sc1ccccc1)=C(\C(Cl)=C(Cl)Cl)[N+](=O)[O-]	-34%	?	5%	-16%	3%	50µM*
Nc1[nH]n(-c2ccccc2)c(=O)c1N=Nc1ccccc1	13µM*	4.5µM*	11%	?	9%	7.9µM*
Cc1ccc(/C=N\NC(=O)Cn2c(C)nc3ccccc32)o1	-9%[57.1 µM]	-3%[59 µM]	-7%	-1%	5%	1%
CCN1/C(=C/C(C)=C/c2sc3ccccc3[n+]2CC)Sc2ccccc21	18µM*	18µM*	8%	?	32µM*	22µM*
COc1ccc(CN(C)Cc2c(O)ccc3cc(Br)ccc23)cc1OC	-22%	25µM*	2%	2%	-5%	?
CSc1cccc(-c2nnc(NC(=O)c3ccc4c(c3)OCCO4)o2)c1	-6%	73%[59 µM]	14%	19%[57 µM]	nt	13%
Cc1ccc(-c2csc(Nc3ccc(C(=O)O)cc3)[n+]2Cc2ccccc2)cc1	40µM*	15%	5%	-26%	13%	-38%
COc1cc(-c2ccc3ncnc(NCc4cccs4)c3c2)cc(OC)c1OC	-16%	nt	nt	nt	nt	nt
